Measured values taken from PubChem BioAssay (NCATS).
Values joined by “and” are separate entries in the source; they are usually repeats but may differ in a detail not shown here. Equal entries are not always repeated. Records with an inconclusive call do not appear. Active and inactive are the calls of the source. Calls come from the whole dose curve; as a rule, active = well fitted curve in the direction sought with a large enough effect; inconclusive = small, poorly fitted or top-dose-only effect, or another doubt; inactive = no such curve, though single readings can be large; an effect the other way counts as inactive or inconclusive.

Assays:
HEK293 = assay: Cytotoxic Profiling of Annotated Libraries Using Quantitative High-Throughput Screening (AID 1296008); details: Five cell lines viability, CellTiter-Glo ATP luminescence, 48-72 h; max response: hits give low values; note: nearly all actives have a fitted effect of over 60% in size
Method in brief: (§1)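 Cytotoxicity was measured as CellTiter-Glo ATP luminescence, read after 10 min at room temperature. Compound treatment of the cells lasted 48 or 72 hr at 37 degrees Celsius in a qHTS format.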

HaCat = assay: as above; details: Five cell lines viability, CellTiter-Glo ATP luminescence, 48-72 h; max response: hits give low values
Method in brief: as §1

KB-3-1 = assay: as above; details: Five cell lines viability, CellTiter-Glo ATP luminescence, 48-72 h; max response: hits give low values
Method in brief: as §1

NIH3T3 = assay: as above; details: Five cell lines viability, CellTiter-Glo ATP luminescence, 48-72 h; max response: hits give low values
Method in brief: as §1

MCC-13 = assay: qHTS assay to identify novel small-molecules to repurpose for Merkel cell carcinoma treatment (AID 1296009); details: MCC and control cell lines, CellTiter-Glo viability, 72 h; series mostly up to 46 µM; note: nearly all actives have a fitted effect of over 60% in size
Method in brief: (§2)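 Cell viability measured by CellTiter-Glo following 72 hr compound treatment at 37 degree celsius, with NPC and MIPE libraries tested in 8- and 11-point concentration series.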

MKL-2 = assay: as above; details: MCC and control cell lines, CellTiter-Glo viability, 72 h; series mostly up to 46 µM
Method in brief: as §2

UISO = assay: as above; details: MCC and control cell lines, CellTiter-Glo viability, 72 h; series mostly up to 46 µM
Method in brief: as §2

MKL-1 = assay: as above; details: MCC and control cell lines, CellTiter-Glo viability, 72 h; series mostly up to 46 µM
Method in brief: as §2

WaGa = assay: as above; details: MCC and control cell lines, CellTiter-Glo viability, 72 h; series mostly up to 46 µM
Method in brief: as §2

MCC-26 = assay: as above; details: MCC and control cell lines, CellTiter-Glo viability, 72 h; series mostly up to 46 µM
Method in brief: as §2

Hek293T = assay: Primary qHTS to identify gynecologic anti-cancer compounds using libraries of approved drugs and bioactive compounds (AID 1345084); details: Gynecologic cancer cell panel viability, ATPlite luminescence, 48 h, control line for the selectivity index; series mostly up to 57.5 µM; note: nearly all actives have a fitted effect of over 55% in size
Method in brief: (§3)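 In this quantitative HTS, cell killing is estimated from loss of ATP-dependent luciferase light. Cells see five compound concentrations over a 48 h exposure.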

JEG-3 = assay: as above; details: Gynecologic cancer cell panel viability, ATPlite luminescence, 48 h; series mostly up to 57.5 µM
Method in brief: as §3

CAOV3 = assay: as above; details: Gynecologic cancer cell panel viability, ATPlite luminescence, 48 h; series mostly up to 57.5 µM
Method in brief: as §3

CASKI = assay: as above; details: Gynecologic cancer cell panel viability, ATPlite luminescence, 48 h; series mostly up to 57.5 µM
Method in brief: as §3

Es-2 = assay: as above; details: Gynecologic cancer cell panel viability, ATPlite luminescence, 48 h; series mostly up to 57.5 µM
Method in brief: as §3

HeLa = assay: as above; details: Gynecologic cancer cell panel viability, ATPlite luminescence, 48 h; series mostly up to 57.5 µM
Method in brief: as §3

C33A = assay: as above; details: Gynecologic cancer cell panel viability, ATPlite luminescence, 48 h; series mostly up to 57.5 µM
Method in brief: as §3
% is set by controls: 0 for no effect and ±100 for the full control effect; potency is the fitted concentration of half-maximal effect.

CC(C)c1cc(C(=O)N2Cc3ccc(CN4CCN(C)CC4)cc3C2)c(O)cc1O
inactive: Potency (MKL-2)
active: Potency (HEK293) 105 nM and 58 nM | Potency (HaCat) 264 nM and 206 nM | Potency (KB-3-1) 73.1 nM | Potency (NIH3T3) 418 nM and 291 nM | Potency (MCC-13) 0.469 µM | Potency (UISO) 0.469 µM

CC[C@@H]1C(=O)N(C)c2cnc(Nc3ccc(C(=O)NC4CCN(C)CC4)cc3OC)nc2N1C1CCCC1
active: Potency (HEK293) 0.0166 µM | Potency (HaCat) 0.0332 µM | Potency (KB-3-1) 8.3 nM | Potency (NIH3T3) 1.87 µM | Potency (MCC-13) 0.662 µM | Potency (MKL-1) 0.0235 µM | Potency (MKL-2) 3.32 µM | Potency (WaGa) 4.69 µM

CCOC(=O)C1=C(C)NC2=C(C(=O)CC(C)(C)C2)C1c1ccc(-c2ccccc2)cc1 (stereo not drawn)
active: Potency (HEK293) 16.6 µM and 2.91 µM | Potency (HaCat) 7.31 µM | Potency (NIH3T3) 20.9 µM and 5.8 µM | Potency (MKL-2) 2.35 µM | Potency (Hek293T) 28.2 µM
inactive: outcome (KB-3-1) | Potency (MCC-13) | Potency (MCC-26) | Potency (UISO) | Potency (JEG-3)

C=CC(=O)Nc1cc2c(Nc3ccc(F)c(Cl)c3)ncnc2cc1OCCCN1CCOCC1
active: Potency (HEK293) 7.5 µM | Potency (HaCat) 0.0094 µM | Potency (NIH3T3) 4.73 µM | Potency (CAOV3) 10 µM | Potency (CASKI) 8.91 µM
inactive: outcome (KB-3-1) | Potency (MCC-13) | Potency (MCC-26) | Potency (Es-2) | Potency (HeLa) | Potency (Hek293T) | Potency (JEG-3)

CNC(=O)c1cc(Oc2ccc(NC(=O)Nc3cc(C(C)(C)C)nn3-c3ccc4ncccc4c3)c(F)c2)ccn1
active: Potency (HEK293) 23.5 µM | Potency (HaCat) 7.31 µM | Potency (KB-3-1) 9.35 µM and 5.17 µM | Potency (NIH3T3) 2.96 µM
inactive: Potency (MCC-13) | Potency (MKL-1) | Potency (MKL-2) | Potency (WaGa)

CC(C)CC(=O)Nc1n[nH]c2c1CN(C(=O)C1CCN(C)CC1)C2(C)C
inactive: Potency (MCC-13) | Potency (JEG-3)
active: Potency (HEK293) 372 nM and 326 nM | Potency (HaCat) 9.35 µM and 2.31 µM | Potency (KB-3-1) 2.35 µM and 2.91 µM | Potency (NIH3T3) 16.6 µM | Potency (MCC-26) 18.7 µM | Potency (MKL-2) 2.64 µM | Potency (UISO) 5.26 µM | Potency (C33A) 6.31 µM | Potency (Es-2) 7.08 µM | Potency (HeLa) 3.16 µM | Potency (Hek293T) 3.98 µM

Nc1nccc(Oc2ccc(NC(=O)c3c[nH]cc(-c4ccc(F)cc4)c3=O)cc2F)c1Cl
inactive: max response (HaCat) -25.3% | Potency (MCC-13) | Potency (C33A) | Potency (CASKI) | Potency (HeLa) | Potency (Hek293T) | Potency (JEG-3)
active: Potency (HEK293) 11.8 µM and 13 µM | Potency (KB-3-1) 23.5 µM and 18.4 µM | Potency (NIH3T3) 16.6 µM | Potency (MKL-1) 5.26 µM | Potency (MKL-2) 14.8 µM | Potency (UISO) 14.8 µM | Potency (WaGa) 2.35 µM

O=C(NCCCNc1nc(Nc2cccc(NC(=O)N3CCCC3)c2)ncc1I)c1cccs1
inactive: Potency (MKL-2)
active: Potency (HEK293) 20.9 µM | Potency (HaCat) 18.7 µM | Potency (KB-3-1) 13200 nM | Potency (NIH3T3) 2.09 µM | Potency (MCC-13) 9.35 µM | Potency (UISO) 16.6 µM | Potency (WaGa) 9.35 µM

CC=CC1=C(C(=O)O)N2C(=O)[C@H](NC(=O)[C@H](N)c3ccc(O)cc3)[C@@H]2SC1
inactive: max response (HEK293) -2.68% | max response (HaCat) -17% | max response (KB-3-1) 1.31% | max response (NIH3T3) 1.07% | Potency (MCC-13) | Potency (MKL-1) | Potency (MKL-2) | Potency (UISO) | Potency (WaGa)

CC(C)c1cnn2c(NCc3ccccc3)cc(N[C@@H](CO)[C@H](O)CO)nc12
active: Potency (HEK293) 332 nM and 1.03 µM | Potency (HaCat) 469 nM and 4.11 µM | Potency (KB-3-1) 731 nM | Potency (NIH3T3) 935 nM and 3.66 µM | Potency (MCC-13) 1.66 µM | Potency (MCC-26) 0.743 µM | Potency (MKL-2) 1.05 µM | Potency (C33A) 7.08 µM | Potency (CASKI) 4.47 µM | Potency (Es-2) 1.58 µM | Potency (HeLa) 2.82 µM | Potency (Hek293T) 1.41 µM

NC1(Cc2ccc(Cl)cc2)CCN(c2ncnc3[nH]ccc23)CC1
inactive: max response (HaCat) -10.8% | max response (KB-3-1) -6.56% | max response (NIH3T3) 0.262% | Potency (MCC-13) | Potency (MCC-26) | Potency (MKL-2) | Potency (CASKI) | Potency (Es-2) | Potency (HeLa)
active: Potency (HEK293) 1.66 µM and 6.51 µM | Potency (C33A) 10 µM | Potency (Hek293T) 10 µM
